Source: PubChem BioAssay (National Center for Advancing Translational Sciences (NCATS))
Pf growth 48h = inhibits P. falciparum growth in the first generation, 48 h; P. falciparum luciferase growth in erythrocytes, 48 h; Potency, µM (titrated, usually from 28.7 µM), without a hit: at the top dose activity change, negative = inhibition, usual class: inhibitors; 310,000 compounds, 5.9% hits; AID 504832; note: potency is the fitted concentration of half-maximal effect
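Erythrocytes infected with P. falciparum carrying an integrated firefly luciferase reporter (2% hematocrit, 0.1% parasitemia final) were exposed to compounds in RPMI 1640 with 0.5% Albumax at 37 C, 5% CO2. Growth inhibition was scored as reduced luminescence.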
HCV inhibitor = blocks hepatitis C virus; Huh7.5.1 HCVcc-Cre infection, luciferase reporter, 44 h; Potency, µM (top dose mostly 41.8 µM), for inactives: at the highest dose activity change, negative = inhibition, usual class: inhibitors; 340,000 compounds, 3.4% hits; AID 651820; note: potency is the fitted concentration of half-maximal effect
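Luciferase read-out (15 sec integration) after a 15 min room-temperature substrate step quantifies HCVcc-Cre infection. Cells, 1,000 per well, had compound added 4 h post-plating, then virus at ~0.5 moi, and were cultured 44 h.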
Pf growth 96h = inhibits malaria parasite growth, 96 h; P. falciparum luciferase reporter growth, 96 h; Potency, µM (doses to about 28.7 µM), for inactives: top-dose activity change, negative = inhibition, usual class: inhibitors; 320,000 compounds, 6.9% hits; AID 504834; note: potency is the fitted concentration of half-maximal effect
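Infected RBCs, 2% Hct / 0.05% parasitemia final; luciferase-reporter P. falciparum; cpd 96 h, 37 C, 5% CO2; luciferase detection reagent; luminescence.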
HCMV antiviral = human cytomegalovirus inhibition; HFF cells, HCMV-luciferase reporter, 72 h; hits give low values; activity change, negative = inhibition, % at 57.5 µM; 410,000 compounds, 4.5% hits; in the data active = activity change below about -60%; inconclusive = no clear call, values can overlap the other calls; inactive = above about -39%
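Two compound doses tested in HFFs infected with HCMV-luciferase, MOI 1 PFU/cell, 72 h at 37C. Lysate luminescence read with OneGlo; data normalized against buffer-only and 10uM Salinomycin inhibitor controls.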
* = called active by the depositor; u = inconclusive; x = not tested or not shown; [ ] = dose if it differs, or a comment. In the library only some 13% were active in any assay of this set; here they are far more common. Unless noted, calls come from the whole dose curve; as a rule, active = well fitted inhibition curve with a large enough effect; inconclusive = small, poorly fitted or top-dose-only effect, or another doubt; inactive = no such curve, though single readings can be large or run the other way. % is set by controls: 0 for no effect and ±100 for the full control effect.

SMILES	Pf growth 48h	HCV inhibitor	Pf growth 96h	HCMV antiviral
CC(=O)NCCCNc1ccc([N+](=O)[O-])cc1	76%	20%	1%	54
Cc1cc2c(Nc3ccc(O)cc3)ncnc2s1	-15%	u	u	-69*
CCOC(=O)c1noc2nc(C)n(CC(=O)Nc3cccc(OC)c3)c(=O)c12	x	x	x	-16
COc1ccc2cc(CN(C(=O)Nc3ccccc3OC)C3CCCC3)c(=O)[nH]c2c1	2.3µM*	u	17%	0
COc1ccc(OC)c(CCNC(=O)c2cnn(-c3ccccc3Cl)c2C2CCN(C(=O)OC(C)(C)C)CC2)c1	x	x	x	-17
COCCCNC(=O)c1c[nH]c2ccc(S(=O)(=O)N3CCc4ccccc43)cc2c1=O	12µM*	u	5%	0
O=C(CSc1nnnn1C1CCCCC1)Nc1ccccc1F	32%	-7%	-16%	18
CNC(=O)c1nn(-c2ccc(Cl)cc2)ccc1=O	-1%	1%	21%	19
COc1ccc(S(=O)(=O)N2CCc3ccccc32)cc1C(=O)OCC(=O)c1c(N)n(C)c(=O)n(C)c1=O	4.1µM*	u	-15%	66
C[C@@H]1CN([C@@H](C)CO)C(=O)c2cc(NS(=O)(=O)c3ccc(F)cc3)ccc2O[C@@H](C)CCCCO[C@H]1CN(C)C(=O)NC1CCCCC1	x	x	x	-86*
CC(C)NC(=O)c1onc(CSc2nc3ccccc3[nH]2)c1C(=O)NC(C)C	8%	32%	0%	-22
CN(CCCC(=O)Nc1ccccc1F)S(=O)(=O)c1ccc(F)cc1	0%	31%	2%	-61*
COc1ccc(-c2csc(NC(=O)c3ccccc3NS(=O)(=O)c3ccc(C)cc3)n2)cc1	-4%	5µM*	0%	-96*
CCCc1nc2ccc(NC(=O)c3ccco3)cc2c(=O)n1Cc1ccc(Cl)cc1	1.3µM*	-20%	u	11
COC(=O)CSc1nc(C)cc(C(F)(F)F)c1C#N	4%	2%	47%	-24
CCN(CC)CCNC(=O)c1ccc(NC(=O)c2ccc(Cl)c(S(=O)(=O)N3CCCCCC3)c2)cc1	1.7µM*	14µM*	-58%	-60*
COCc1nn2cc(-c3ccc(C)cc3)nc2s1	x	x	x	-6
CC[C@H](C)Cc1cn([C@@H](CCCN=C(NC(=O)OC(C)(C)C)NC(=O)OC(C)(C)C)C(=O)NCCCCCCCCCCC(=O)N2CCN(C(=O)OC(C)(C)C)CC2)nn1	1µM*	0%	1.5µM*	x
O=C(NNC1=Nc2ccccc2SC1)c1cccc([N+](=O)[O-])c1	u	-20%	10µM*	-84*
O=C(N/N=C/c1ccncc1)c1ccncc1	x	14%	x	-14
O=C(O)C1=C[C@H](c2csc3ccccc23)C[C@H](OCc2ccc(CO)cc2)O1	58%	27%	15%	5
CC(C)C1N(c2ccccc2)C(N)=C(C#N)C1(C#N)C#N (configuration not stated)	u	u	16%	-66*
CCOC(=O)c1c(N)sc(N)c1C(=O)OCC	u	12%	-5%	-1
O=C(N/N=C/c1ccccc1[N+](=O)[O-])c1ccncc1	75%	3%	0.17µM*	8
Oc1ccc(/C=N/NC(=S)NC2CC3CCC2C3)cc1 (configuration not stated)	u	-26%	u	31
SMILES	Pf growth 48h	HCV inhibitor	Pf growth 96h	HCMV antiviral
CC(C)(C)OC(=O)N1CCC(c2c(C(=O)NCCCN3CCc4ccccc4C3)cnn2-c2ccccc2)CC1	x	x	x	0
CC(=O)c1ccc(NC(=O)CSC2=Nc3ccccc3N=C(c3ccc(F)cc3)C2)cc1	x	x	x	19
C=CCCC1CN(CC=C)S(=O)(=O)c2c(F)cccc2O1 (configuration not stated)	x	x	x	-8
COC(=O)c1cc(NC(=O)Cn2nc(-c3ccc(C)c(C)c3)ccc2=O)cc(C(=O)OC)c1	x	x	x	4
O=C(/C=C/c1cccc([N+](=O)[O-])c1)Nc1ccccc1N1CCOCC1	u	-27%	-17%	-61*
CCC[C@@H](O)c1cc2cc(OC)c(OC)cc2c(=O)o1	0%	-17%	2.6µM*	-15
O=[N+]([O-])c1ccc(S(=O)(=O)N2CCN(c3ccccn3)CC2)cc1	x	x	x	-15
CCCC(C(=O)NCc1ccco1)N(Cc1ccco1)C(=O)CNS(=O)(=O)c1ccccc1 (configuration not stated)	-7%	4%	u	15
CCOc1ccc(NC(=O)Cn2c(=O)n(Cc3nc(-c4ccccc4)no3)c(=O)c3ccccc32)cc1	x	x	x	4
COCCn1c(SCc2cccnc2)nnc1-c1ccco1	23%	4%	9.3µM*	-19
CCc1ccc(-c2csc(NC(=O)C3CC(=O)N(c4ccc5c(c4)OCCO5)C3)n2)cc1 (configuration not stated)	36%	11µM*	u	-84*
Cc1cccc(NC(=O)C(NS(=O)(=O)c2ccc3c(c2)oc(=O)n3C)C(C)C)c1 (configuration not stated)	x	x	x	10
Oc1ccc(/C=C/c2ccc3ccccc3n2)cc1	196%	u	u	-68*
CC(Oc1ccc(Cl)cc1)C(=O)NCCN1C(=O)S/C(=C\c2cccnc2)C1=O (configuration not stated)	-23%	u	-27%	-71*
O=C(Nc1ccccc1N1CCCC1)c1ccc(Cl)c(S(=O)(=O)N2CCOCC2)c1	12µM*	u	8.3µM*	-5
COC(=O)c1sccc1S(=O)(=O)N1CCN(c2ccc(C(C)=O)cc2)CC1	x	x	x	21
Cc1ccc(NC(=O)COC(=O)c2c(-c3ccccc3)noc2C)cc1	u	u	u	-8
O=C(CC1C(=O)CCCC1=O)c1ccccc1	14%	4%	-7%	11
CNCCC=C1c2ccccc2CCc2ccccc21	11µM*	2%[8.37 µM]	9.5µM*	-2
COc1ccc(N2CCN(C(=O)c3nc(-c4ccc(Cl)cc4)n4c3CCCCC4)CC2)cc1	x	x	x	22
COc1ccc2c(CSc3nc4nc(C)cc(C)n4n3)cc(=O)oc2c1	13µM*	-27%	8%	-6
CCN(CC)CCNC(=O)CS(=O)Cc1nc(-c2ccc(Cl)cc2)oc1C (configuration not stated)	-4%	u	-3%	1
COc1cc2ccccc2cc1C(=O)Nc1sc2c(c1C(N)=O)CCN(C(C)C)C2	8.3µM*	x	5.9µM*	-23
COc1cc(C(CCN2CCCC2)c2c(OC)cc(OC)c3c(C)cc(=O)oc23)cc(OC)c1OC (configuration not stated)	7.4µM*	10µM*	9.3µM*	-26
